ugtP null kill: growth inhibition of S. aureus ugtP deletion strain | S. aureus RN4220 ugtP deletion, OD600 growth, 16 h | growth inhibition, % (no concentration beside the values) | 330,000 compounds, 0.54% hits; in the data active = growth inhibition above about 68%;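 also: plate controls were untreated wells for no effect and antibiotic for full effect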
VHR inh abs: DUSP3 (human) phosphatase inhibition | P51452 | recombinant VHR phosphatase, pNPP absorbance | inhibition, % at 13.3 µM | 290,000 compounds, 0.52% hits | AID 1654; in the data active = inhibition above about 50%
Target sequence (P51452 whole entry, looked up): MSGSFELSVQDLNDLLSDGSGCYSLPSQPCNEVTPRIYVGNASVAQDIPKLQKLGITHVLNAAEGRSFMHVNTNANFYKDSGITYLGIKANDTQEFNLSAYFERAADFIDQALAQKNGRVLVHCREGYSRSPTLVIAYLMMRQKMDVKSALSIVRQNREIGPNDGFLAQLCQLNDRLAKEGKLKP
SSB-PriA inh: blocks PriA binding to SSB C-terminal tail. AlphaScreen SSBct-PriA binding, biotinylated peptide. inhibition, % at 33 µM. 430,000 compounds, 0.6% hits; in the data active = inhibition mostly above about 37%, no sharp cut-off; inactive = mostly below about 20%;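 also: plate controls were negative control peptide for no effect and reference peptide for full effect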
CCHFV vOTU inh: blocks the CCHF virus ovarian tumor domain protease; 370,000 compounds, 0.55% hits; AID 651958; CCHFV vOTU protease, Pep-AMC fluorescence; inhibition, % at 11.5 µM; in the data active = inhibition above about 30%; also: 0% = vehicle wells with enzyme and 100% = no enzyme wells
Sa RN4220 lethal: kills Staphylococcus aureus RN4220; S. aureus RN4220 growth, OD600, 16 h; AID 1259311; inhibition, % (no concentration beside the values); 330,000 compounds, 0.33% hits; in the data active = inhibition above about 85%;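 also: plate controls were untreated cells for no effect and reference antibiotic for full effect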
* hit, by the source's call. Shown are actives, neighbours in structure and some others; about 1.5% of the full set was active somewhere.

For CCOc1ccc(-c2ccc(=O)n(CCCC(=O)Nc3ccccc3Cl)n2)cc1 the results were SSB-PriA inh -12.
`COc1ccc(NC(=O)NCCn2nc(-c3ccc(OC)cc3)ccc2=O)cc1` gave SSB-PriA inh -11.
For Cc1cccc(NC(=O)Cn2c(=O)n(Cc3ccco3)c(=N)c3c4c(sc32)COC(C)(C)C4)c1 the results were ugtP null kill -6, VHR inh abs 52*, SSB-PriA inh -2, CCHFV vOTU inh 12 and Sa RN4220 lethal 2.
O=C(NN=Cc1cn[nH]c1-c1ccccc1)c1ccco1 was read as SSB-PriA inh -8.
`Cc1cccc(N2CCN(C(=O)c3cc(COc4ccc(F)c(F)c4)on3)CC2)n1` gave ugtP null kill -19, VHR inh abs 51*, SSB-PriA inh -11, CCHFV vOTU inh 22 and Sa RN4220 lethal 3.
For O=C(Cc1ccccc1)Nc1ccc(Nc2ccc(-n3cccn3)nn2)cc1 the results were SSB-PriA inh 52*.
S=C(N/N=C/c1ccccc1Cl)Nc1ccccc1 was read as VHR inh abs 1 and CCHFV vOTU inh 5.
Screening Cc1c(Cl)ccc2sc(N(CCCn3ccnc3)C(=O)COc3ccccc3)nc12 returned SSB-PriA inh 43*.
COC(=O)/C=C1\SC(=NN=Cc2ccco2)NC1=O was read as SSB-PriA inh 3.
O=C(NCCOc1ccc(-c2ccccn2)nn1)c1ccco1 was read as SSB-PriA inh 116*.
CC(=NS(=O)(=O)c1ccc(C)cc1)NC(=S)Nc1ccccc1 was read as SSB-PriA inh -8.
COc1ccc(SCC(=O)Nc2nc3cc4c(cc3s2)OCO4)cc1 was read as SSB-PriA inh 4.
Screening CCOC(=O)Nc1ccc2c(c1)Nc1ccccc1S2 returned ugtP null kill -15, VHR inh abs 34, SSB-PriA inh 53*, CCHFV vOTU inh 15 and Sa RN4220 lethal -7.
`CC1(C)Cc2cccc(OCC(=O)Nc3ccc4c(c3)C(=O)N3CCCCC3CCO4)c2O1` (stereo not given) gave SSB-PriA inh -1.
Screening O=C1/C(=C\c2ccc(O)cc2)SC(=S)N1Cc1ccccc1 returned VHR inh abs 36, SSB-PriA inh -10 and CCHFV vOTU inh 4.
Screening Cc1c(C(c2ccc3c(c2)OCO3)c2c(C)n(C)n(-c3ccccc3)c2=O)c(=O)n(-c2ccccc2)n1C returned SSB-PriA inh -15.
Screening CC(C)C[C@H]1CN=C(Nc2ccccc2)N1CCCC1CCCC1 returned VHR inh abs 55*, SSB-PriA inh 8 and CCHFV vOTU inh 13.
Cc1ccc2nc(SCC(=O)Nc3nonc3C)[nH]c2c1 was read as ugtP null kill 4, VHR inh abs 54*, SSB-PriA inh 0, CCHFV vOTU inh 10 and Sa RN4220 lethal -2.
Screening Cc1nc2c(OCc3ccc(F)cc3)cccn2c1N(C)C(=O)CCC1CCCC1 returned CCHFV vOTU inh 19.
For CN(C(=O)c1cccc(Nc2ccc(-c3ccc4c(c3)OCCO4)nn2)c1)C1CCCCC1 the results were ugtP null kill 99*, VHR inh abs 16, SSB-PriA inh 14, CCHFV vOTU inh 5 and Sa RN4220 lethal 88*.
For Cc1ccc(NC(=O)NNC(=O)COc2ccc([N+](=O)[O-])cc2)cc1C the results were ugtP null kill 4, VHR inh abs 19, SSB-PriA inh 40*, CCHFV vOTU inh 6 and Sa RN4220 lethal 2.
For O=C(NCCn1ccnc1-c1ncccn1)c1ccc(S(=O)(=O)N2CCOCC2)cc1 the results were SSB-PriA inh 92*.
`Cc1cccc(C)c1NC(=O)CCCSc1nnnn1-c1ccccc1` gave SSB-PriA inh -3.
`CC1(C)CCC(C)(C)c2cc(NC(=O)c3ccc(C(=O)O)cc3)ccc21` gave CCHFV vOTU inh 15.
Screening CC(=O)OCCNc1cc(SCc2ccco2)c2nonc2c1[N+](=O)[O-] returned ugtP null kill -16, VHR inh abs -17, SSB-PriA inh 5 and Sa RN4220 lethal 8.
COc1cc(Br)cc(/C=C/c2ccc3cccc(O)c3n2)c1OC was read as ugtP null kill -3, SSB-PriA inh 1, CCHFV vOTU inh -15 and Sa RN4220 lethal 19.
O=c1c2cc(Br)ccc2nc(-c2ccc(Cl)cc2)n1O was read as ugtP null kill 99*, VHR inh abs 52*, SSB-PriA inh -4, CCHFV vOTU inh -11 and Sa RN4220 lethal 99*.
CC(C)(Oc1ccc(Cl)cc1)C(=O)NCC1CCN(C(=O)c2cccnc2)CC1 was read as SSB-PriA inh -5.
CC(=O)C1=C(C)Nc2ncnn2C1c1ccc(O)cc1 (stereo not given) was read as ugtP null kill -3, VHR inh abs 58*, SSB-PriA inh 3, CCHFV vOTU inh -7 and Sa RN4220 lethal 2.
CS(=O)(=O)N1CCC(C(=O)N2CCN(c3nc4ccccc4s3)CC2)CC1 was read as SSB-PriA inh 5.
For CC(c1ccccc1)n1c(N2CCNCC2)nc2c1c(=O)[nH]c(=O)n2C (stereo not given) the results were ugtP null kill 12, VHR inh abs 56*, SSB-PriA inh -14, CCHFV vOTU inh -10 and Sa RN4220 lethal 4.
O=C(OC(c1ccccc1)c1nccc2ccccc12)c1cc([N+](=O)[O-])cc([N+](=O)[O-])c1 (stereo not given) was read as ugtP null kill 25, VHR inh abs 15, SSB-PriA inh 52*, CCHFV vOTU inh 11 and Sa RN4220 lethal -2.
Screening CC1Oc2ccccc2OC1C(=O)NCc1ncc(-c2ccccc2)[nH]1 (stereo not given) returned SSB-PriA inh -22.
Cc1cc2ncc3c(n2n1)CCN(C(=O)Cn1cnc2ccccc2c1=O)C3 was read as SSB-PriA inh 0.
`CCc1cccc(NC(=S)Nc2cccc3ccccc23)c1` gave ugtP null kill 12, VHR inh abs 44, SSB-PriA inh 38*, CCHFV vOTU inh -7 and Sa RN4220 lethal -4.
Screening COc1ccccc1Nc1ccc(S(=O)(=O)N2CCCCC2)cc1[N+](=O)[O-] returned ugtP null kill -15, VHR inh abs 17, SSB-PriA inh 63*, CCHFV vOTU inh -4 and Sa RN4220 lethal 4.
`Clc1cc2cccnc2c2ncccc12` gave ugtP null kill -7, SSB-PriA inh 99*, CCHFV vOTU inh 2 and Sa RN4220 lethal -4.
`Cc1cc(C(=O)Nc2nc(-c3ccccn3)cs2)ccc1[N+](=O)[O-]` gave ugtP null kill 0, VHR inh abs 20, SSB-PriA inh 47*, CCHFV vOTU inh 5 and Sa RN4220 lethal 26.
CCn1c(C)cc2c(c1=O)C(c1ccccc1[N+](=O)[O-])C(C#N)=C(N)O2 (stereo not given) was read as SSB-PriA inh -3.
CCOC(=O)N1CCC(c2cc(=O)n3[nH]c(C)c(-c4ccc(F)cc4)c3n2)CC1 was read as ugtP null kill 9, VHR inh abs 24, SSB-PriA inh 55*, CCHFV vOTU inh 7 and Sa RN4220 lethal 4.
